{"source": "PubChem BioAssay AID588742", "about": "(Southern Research Specialized Biocontainment Screening …, 2011)", "note": "Hit rate of the full screen: of about 1,800 compounds, about 410 (23%) were called active. No rule for the calls is given here. Only a sample is shown. Results with a measured potency or affinity are listed apart.", "data": [{"assay": "Vero cell cytotoxicity, cytotoxicity control for flavivirus capping enzyme inhibitors (AID 588742)", "conditions": "Vero cells viability, cytotoxicity counter-screen; series mostly up to 40 µM", "values": [{"molecule": "COc1ccc(-c2csc(/C(C#N)=C(\\O)CSc3nccn3C)n2)cc1OC", "outcome": "inactive"}, {"molecule": "CCOc1ccc(C(c2c(O)nc(SC)n(C)c2=O)c2c(O)nc(SC)n(C)c2=O)cc1", "outcome": "inactive"}, {"molecule": "COC(=O)C1=C(C(=O)OC)C(c2cc(Br)ccc2O)c2sc(=O)[nH]c2S1", "note": "(configuration not stated)", "outcome": "inactive"}, {"molecule": "Cc1ccc(-c2c(C(=O)N/N=C/c3ccncc3)nnn2-c2nonc2N)cc1", "outcome": "inactive"}, {"molecule": "COc1ccc(Cc2c(O)nc(SC)n(C(C)=O)c2=O)cc1", "outcome": "inactive"}, {"molecule": "O=C(O)CN1C(=O)/C(=C\\c2cccc(OCc3ccccc3)c2)SC1=S", "outcome": "inactive"}, {"molecule": "O=C(CC(c1ccccc1)c1ccccc1O)N1CCCC1", "note": "(configuration not stated)", "outcome": "inactive"}, {"molecule": "O=C(O)c1ccc2c(c1Nc1ccccc1)C(=O)c1ccccc1C2=O", "outcome": "inactive"}, {"molecule": "Cc1sc(C(C2C(=O)CC(C)(C)CC2=O)C2C(=O)CC(C)(C)CC2=O)cc1[N+](=O)[O-]", "outcome": "inactive"}, {"molecule": "O=C(O)c1cccc(NS(=O)(=O)c2ccc(-c3ccc(S(=O)(=O)Nc4cccc(C(=O)O)c4)cc3)cc2)c1", "outcome": "inactive"}, {"molecule": "CCc1ccc(S(=O)(=O)ON2C(=O)c3ccccc3C2=O)cc1", "outcome": "inactive"}, {"molecule": "O=C(c1ccccc1NS(=O)(=O)c1ccc([N+](=O)[O-])cc1[N+](=O)[O-])N1O[C@@H]2C=C[C@H]1C2", "outcome": "inactive"}, {"molecule": "CCOc1ccc2c(c1)n([O-])c1c([n+]2=O)CCCC1", "outcome": "inactive"}, {"molecule": "COc1cc(C(=O)NC(C(=O)Nc2cccc(C(C)=O)c2)C(C)C)cc(OC)c1OC", "note": "(configuration not stated)", "outcome": "inactive"}, {"molecule": "Cc1nn(CCc2nc(-c3ccco3)cs2)c2[nH]c(=O)cc(C(F)(F)F)c12", "outcome": "inactive"}, {"molecule": "C/C(=N\\Nc1cccc(C(=O)O)c1)c1ccc(Cl)s1", "outcome": "inactive"}, {"molecule": "COC1=C(Br)C(=O)c2ncccc2C1=O", "outcome": "inactive"}, {"molecule": "CC(C)c1ccc(NC(=O)COC(=O)CSc2nnc(N)s2)cc1", "outcome": "inactive"}, {"molecule": "CC(/C=C1\\SC(=S)N(c2ccc(C(=O)O)cc2)C1=O)=C\\c1ccccc1", "outcome": "inactive"}, {"molecule": "CN(C)c1cc(N/N=C\\c2ccccc2)nc(N(C)C)n1", "outcome": "inactive"}, {"molecule": "COc1ccc(OC)c2c(C)cc(N3CCCCCC3)nc12", "outcome": "inactive"}, {"molecule": "O=C(O)CN1C(=O)/C(=C\\c2cc(Br)ccc2OCc2ccccc2F)SC1=S", "outcome": "inactive"}, {"molecule": "COc1cccc(CNC(=O)c2cccnc2Sc2ccc(C)cc2C)c1", "outcome": "inactive"}, {"molecule": "O=C(CCN1C(=O)S/C(=C\\c2ccccc2)C1=O)Nc1ccc(S(=O)(=O)Nc2nccs2)cc1", "outcome": "inactive"}, {"molecule": "CCS(=O)(=O)c1nc(S(=O)(=O)c2ccc(Cl)cc2)c(NCCCN2CCCC2=O)s1", "outcome": "inactive"}, {"molecule": "[O-][n+]1c2ccccc2[n+]([O-])c2cc(O)ccc21", "outcome": "inactive"}, {"molecule": "CC(C)c1cccc(-c2ccc3c(c2)S(=O)(=O)c2cccc(C(=O)O)c2C3=O)c1", "outcome": "inactive"}, {"molecule": "COc1cc(/C=N/NC(=S)N/N=C/c2cc(OC)c(OC)c(OC)c2)cc(OC)c1OC", "outcome": "inactive"}, {"molecule": "CN(C)c1ccc(N=Nc2ccc(S(=O)(=O)O)cc2)c2ccccc12", "outcome": "inactive"}, {"molecule": "CC(=O)NC(CC(=O)OCC(=O)Nc1cc(S(=O)(=O)N2CCCCC2)ccc1C)c1ccccc1", "note": "(configuration not stated)", "outcome": "inactive"}, {"molecule": "C#CCOc1ccc(/C=C2/C(=O)ON=C2C)cc1Br", "outcome": "inactive"}, {"molecule": "Cc1ccc(C)c(S(=O)(=O)/N=C2\\C=C(NS(=O)(=O)c3ccccc3)C(=O)c3ccccc32)c1", "outcome": "inactive"}, {"molecule": "Cc1cc(C)c(S(=O)(=O)ON2C(=O)c3ccccc3C2=O)cc1C", "outcome": "inactive"}, {"molecule": "O=C(OCCCN=C1NS(=O)(=O)c2ccccc21)c1ccc(F)cc1", "outcome": "inactive"}, {"molecule": "COc1cc(C2C(C#N)=C(N)OC3=C2C(=O)CC(C)(C)C3)cc([N+](=O)[O-])c1O", "note": "(configuration not stated)", "outcome": "inactive"}, {"molecule": "O=C(NN=Cc1cc(Br)c(O)c(Br)c1)c1ccccc1NS(=O)(=O)c1cccs1", "outcome": "inactive"}, {"molecule": "CN(C)c1ccc(NC(=O)c2ccc(Cn3cc([N+](=O)[O-])cn3)cc2)cc1", "outcome": "inactive"}, {"molecule": "C/C(CCc1oc2c(Br)cc(Br)cc2c1-c1ccc(C)o1)=N\\O", "outcome": "inactive"}, {"molecule": "CCCC(=O)OCCNc1cc(SCc2ccco2)c2nonc2c1[N+](=O)[O-]", "outcome": "inactive"}, {"molecule": "CC(=O)OCCCNc1cc(SCc2ccco2)c2nonc2c1[N+](=O)[O-]", "outcome": "inactive"}, {"molecule": "CN(c1ccccc1)c1ccc(/C=C(/CCC(=O)O)c2nc3ccccc3s2)cc1[N+](=O)[O-]", "outcome": "inactive"}, {"molecule": "CC(=O)OCCNc1cc(SCc2ccco2)c2nonc2c1[N+](=O)[O-]", "outcome": "inactive"}, {"molecule": "COc1cc(/C=C2\\C(=O)N(c3ccc(NC(C)=O)cc3)N=C2c2ccccc2)ccc1O", "outcome": "inactive"}, {"molecule": "CCOc1ccc(N2C(=O)C(Cl)=C(Nc3ccccc3O)C2=O)cc1", "outcome": "inactive"}, {"molecule": "C=CCOc1c(Br)cc(/C=C2/C(=O)ON=C2C)cc1OC", "outcome": "inactive"}, {"molecule": "Cc1cc(C2C(=O)CC(=O)CC2c2ccccc2)on1", "note": "(configuration not stated)", "outcome": "inactive"}, {"molecule": "COc1cc(/C=C2/C(=N)N3C(c4ccccc4)=CSC3=NC2=O)ccc1OCC(=O)O", "outcome": "inactive"}, {"molecule": "CCc1ccc(N=C2NC(=O)/C(=C/c3cc(Br)c(OCC(=O)O)c(OC)c3)S2)cc1", "outcome": "inactive"}, {"molecule": "O=C1/C(=C/c2cccs2)SC(=S)N1NS(=O)(=O)c1ccccc1", "outcome": "inactive"}, {"molecule": "CCCOC(=O)c1c(-c2ccc(C)cc2C)csc1NC(=O)C1C2CCC(O2)C1C(=O)O", "note": "(configuration not stated)", "outcome": "inactive"}, {"molecule": "COc1cccc(-c2[nH]nc3c2C(c2ccoc2)C(C#N)=C(N)O3)c1", "note": "(configuration not stated)", "outcome": "inactive"}, {"molecule": "O=S(=O)(O)c1cc2onnc2c2ccccc12", "outcome": "inactive"}, {"molecule": "CC1CC(=O)C(C(C2=C(O)CC(C)CC2=O)c2ccccc2)=C(O)C1", "note": "(configuration not stated)", "outcome": "inactive"}, {"molecule": "Cc1[nH][nH]c(=O)c1C(c1ccc(-c2ccc(Cl)c(C(=O)O)c2)o1)c1c(C)[nH][nH]c1=O", "outcome": "inactive"}, {"molecule": "Cc1[nH][nH]c(=O)c1C(c1ccc(-c2cccc(Cl)c2)o1)c1c(C)[nH][nH]c1=O", "outcome": "inactive"}, {"molecule": "Cc1[nH]n(-c2ncc(-c3ccccc3)s2)c(=O)c1C(c1ccc(Br)cc1)C(C#N)C#N", "note": "(configuration not stated)", "outcome": "inactive"}, {"molecule": "O=C(O)c1cc([N+](=O)[O-])c(Nc2cccc3ccccc23)c([N+](=O)[O-])c1", "outcome": "inactive"}, {"molecule": "O=C1Nc2ccc(F)cc2C12Nc1ccccc1-c1nnc(SCc3ccccc3Cl)nc1O2", "note": "(configuration not stated)", "outcome": "inactive"}, {"molecule": "CCc1ccc([C@@H]2CC=C(C(=O)O)[C@H](c3ccc(Cl)cc3)N2S(=O)(=O)c2ccc(C)cc2)cc1", "outcome": "inactive"}, {"molecule": "O=C(O)[C@H](Cc1ccccc1)N1C(=O)c2c(Cl)c(Cl)c(Cl)c(Cl)c2C1=O", "outcome": "inactive"}, {"molecule": "Cc1cc(C)c2nc(N3C(=O)C(O)=C(C(=O)c4ccco4)C3c3cccc(O)c3)sc2c1", "note": "(configuration not stated)", "outcome": "inactive"}, {"molecule": "COc1ccc(CNC(=O)CCCC2=NS(=O)(=O)c3ccccc3N2)cc1", "outcome": "inactive"}, {"molecule": "Cc1[nH]n(-c2ccccc2)c(=O)c1C(c1ccccc1[N+](=O)[O-])C(C#N)C#N", "note": "(configuration not stated)", "outcome": "inactive"}, {"molecule": "O=C1CCC/C1=C/Nc1ccc2c(c1)OCO2", "outcome": "inactive"}, {"molecule": "N#Cc1c2c(c(-c3ccco3)[nH]c1=O)CCCC2", "outcome": "inactive"}, {"molecule": "Cn1c(=O)c([N+](=O)[O-])c(Oc2ccccc2)c2ccccc21", "outcome": "inactive"}, {"molecule": "O=Nc1c(O)ccc2cc(S(=O)(=O)O)ccc12", "outcome": "inactive"}, {"molecule": "COC(=O)c1cc(C(=O)OC)cc(N2C(=O)CC(NNC(=O)c3ccccc3Cl)C2=O)c1", "note": "(configuration not stated)", "outcome": "inactive"}, {"molecule": "O=C(O)/C=C/C(=O)Nc1ccc(C2(c3ccc(NC(=O)/C=C/C(=O)O)cc3)c3ccccc3-c3ccccc32)cc1", "outcome": "inactive"}, {"molecule": "CCCn1nc(NS(=O)(=O)c2cccc3nonc23)c2cc3cccc(C)c3nc21", "outcome": "inactive"}, {"molecule": "Cc1ccc(/C=C2\\SC(=S)N(NS(=O)(=O)c3ccc(C)cc3)C2=O)cc1", "outcome": "inactive"}, {"molecule": "Cc1ccc(-c2nnc(Nc3ccc(CC(N)=O)cc3)c3ccccc23)cc1S(N)(=O)=O", "outcome": "inactive"}, {"molecule": "Cc1nc(Nc2ccc(C(=O)O)cc2)nc(Nc2ccc(C(=O)O)cc2)c1[N+](=O)[O-]", "outcome": "inactive"}, {"molecule": "CC1=CC(=O)C(Sc2ccc(C)cc2)=CC1=O", "outcome": "inactive"}, {"molecule": "O=C(CCN1C(=O)/C(=C/c2ccc3c(c2)OCO3)SC1=S)Nc1cccc(C(=O)O)c1", "outcome": "inactive"}, {"molecule": "COc1ccc2nc(N3CCC(O)CC3)c(C#N)cc2c1", "outcome": "inactive"}, {"molecule": "CCOC(=O)c1c(=O)n(O)c2ccc(C)cc2[n+]1[O-]", "outcome": "inactive"}, {"molecule": "Cc1ccc(-c2ccc(/C=C3\\C(=O)ON=C3c3ccccc3)o2)c([N+](=O)[O-])c1", "outcome": "inactive"}, {"molecule": "COc1ccc(/C=C2\\C(=O)ON=C2c2ccccc2)cc1OC", "outcome": "inactive"}, {"molecule": "COc1cccc(/C=C2/C(=O)NN(c3ccc(C)c(C)c3)C2=O)c1", "outcome": "inactive"}, {"molecule": "CCOc1cc(/C=N/N=C2/NC(=O)C(CC(=O)O)S2)ccc1OCc1ccc(Cl)cc1", "note": "(configuration not stated)", "outcome": "inactive"}, {"molecule": "Cn1cc([N+](=O)[O-])c(C(=O)N(Cc2ccccc2)Cc2ccccc2)n1", "outcome": "inactive"}, {"molecule": "CNc1ccc(Br)cc(C(=O)/C=C/c2cccc(OC)c2OC)c1=O", "outcome": "inactive"}, {"molecule": "COc1ccc(Br)cc1/C=C/C(=O)NC(=S)Nc1ccc(Cl)c(C(=O)O)c1", "outcome": "inactive"}, {"molecule": "CC1(C)CC(=O)C(C(C2=C(O)CC(C)(C)CC2=O)c2ccc(O)c([N+](=O)[O-])c2)=C(O)C1", "outcome": "inactive"}, {"molecule": "O=C(O)/C(=C\\c1c(C(=O)O)[nH]c2cc(Cl)cc(Cl)c12)c1ccccc1", "outcome": "inactive"}, {"molecule": "Oc1c(Br)cc(/C=N/n2c(-c3ccccc3)n[nH]c2=S)cc1Br", "outcome": "inactive"}, {"molecule": "CCOCCCNC(=O)CC1Oc2ccc(C)cc2NC1=O", "note": "(configuration not stated)", "outcome": "inactive"}, {"molecule": "Cc1ccc(CC(CC(=O)Nc2cccc(C(F)(F)F)c2)C(=O)O)cc1", "note": "(configuration not stated)", "outcome": "inactive"}, {"molecule": "O=C1CCCC/C1=C/Nc1ccc2c(c1)OCO2", "outcome": "inactive"}, {"molecule": "CC(=O)Oc1ccc(/C=C2/C(=O)N(c3ccccc3)N=C2C)cc1", "outcome": "inactive"}, {"molecule": "COC(=O)CC1=NN(c2ccccc2)C(=O)/C1=C\\c1ccc(OC)cc1", "outcome": "inactive"}, {"molecule": "Cc1ccc(C2C(C#N)=C(N)Oc3nc(-c4ccccc4)[nH]c32)o1", "note": "(configuration not stated)", "outcome": "inactive"}, {"molecule": "O=C1C(Cl)=C(NCCc2ccccc2)C(=O)c2ccccc21", "outcome": "inactive"}, {"molecule": "COc1cccc(/C=C2\\SC(=S)N(C(C(=O)O)c3ccccc3)C2=O)c1OC", "note": "(configuration not stated)", "outcome": "inactive"}, {"molecule": "COc1cc2c3c(c1)-c1c(sn(-c4cc(OC)ccc4OC)c1=S)C(C)(C)N3C(=O)C2=O", "outcome": "inactive"}, {"molecule": "C#CCOc1c(Br)cc(/C=C2/C(=O)ON=C2C)cc1OCC", "outcome": "inactive"}]}]}
